Source: paper PMC7819943, “Rice protein-binding microarrays: a tool to detect cis-acting elements near promoter regions in rice”
Whole data set: some 39,000 sequences, median “fluorescence intensity (a.u.)” near 4,300, cut for the highest 2% near 39,000. This is one part of a sample in which the highest values are shown more often than they occur.

These sequences were tested against T1, OsSMF1 (Oryza sativa, UniProt Q6ZLB0 1-436) (assay: protein-binding microarray (RPBM); PBS, 2% BSA, 51.3 ng/ul salmon testes DNA, 50 uM zinc acetate, 200 nM TF, 25 C, 1 h; high values mean tight binding). Settings: protein: recombinant; tags: N-terminal polyhistidine and DsRed monomer fusion (pET32a); chain copies: 2; label: CyDye5-dUTP incorporated in the synthesized complementary strand; 3' TTTTT single-stranded linker to array surface; dsDNA, one strand shown.
T1 sequence: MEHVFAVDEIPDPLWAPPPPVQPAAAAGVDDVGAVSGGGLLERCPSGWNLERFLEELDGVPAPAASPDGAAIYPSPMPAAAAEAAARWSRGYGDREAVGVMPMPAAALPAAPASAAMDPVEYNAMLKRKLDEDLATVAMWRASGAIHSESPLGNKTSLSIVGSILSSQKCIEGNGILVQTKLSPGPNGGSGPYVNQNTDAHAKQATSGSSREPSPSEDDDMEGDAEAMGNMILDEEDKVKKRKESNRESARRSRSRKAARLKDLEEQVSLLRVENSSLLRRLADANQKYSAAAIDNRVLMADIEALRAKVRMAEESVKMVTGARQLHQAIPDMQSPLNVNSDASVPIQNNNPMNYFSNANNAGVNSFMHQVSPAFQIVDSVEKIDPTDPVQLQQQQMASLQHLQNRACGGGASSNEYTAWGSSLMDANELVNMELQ
In short: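 In PBS with 2% BSA, salmon testes DNA and 50 µM zinc acetate, 200 nM protein was incubated on a custom Agilent array at 25 °C for 1 h and then washed off. The array had been made double-stranded by primer extension with Cy5-dUTP and blocked with 2% BSA. The proteins were transcription factors fused N-terminally to polyhistidine and DsRed, expressed in E. coli BL21-CodonPlus and purified on Ni–NTA. The binding signal is per-feature fluorescence intensity (arbitrary units) from an Axon 4000B scanner.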

Row | Sequence | binding signal
1 | ACAGGTAGCTCCATATCTTGTTCATATTGACATACACAATCGGAGTCACCTAGTGCAG | 31500 fluorescence intensity (a.u.)
2 | CCCACCACACACCCGGCCCCACATGTCATCCACCCATCCACGGAGTCACCTAGTGCAG | 4500 fluorescence intensity (a.u.)
3 | TCCCTCTGACATGGTTCATTGATAGGTGGACTCTCTATTCCGGAGTCACCTAGTGCAG | 3240 fluorescence intensity (a.u.)
4 | GTTATAAGACGTTTTGATTTTAGTCAAAGTCAAACTATTCCGGAGTCACCTAGTGCAG | 32600 fluorescence intensity (a.u.)
5 | TGGTACATGGTGTGCCCTACCGAGCTTAGTCAACCACTTTCGGAGTCACCTAGTGCAG | 3230 fluorescence intensity (a.u.)
6 | ATTCACAGGCCTTTCTTAATTAAAACGGTAGATGGAGCAACGGAGTCACCTAGTGCAG | 28400 fluorescence intensity (a.u.)
7 | CACAACCACAAGGTTGTCATTACCTCTATCATCGGTGTAACGGAGTCACCTAGTGCAG | 3380 fluorescence intensity (a.u.)
8 | ATTGCAACCGGAGAGCCTGACCAAAGAAATTCAGATCCTTCGGAGTCACCTAGTGCAG | 3200 fluorescence intensity (a.u.)
9 | GTTTATTCCAAGTGGTGGATGCTGATGAATTAAGTATATACGGAGTCACCTAGTGCAG | 3140 fluorescence intensity (a.u.)
10 | ATTGGATGCTGAATTGATGAGTACATACGTATACGTATACCGGAGTCACCTAGTGCAG | 4160 fluorescence intensity (a.u.)
11 | CATATAACAAGTGACTGGCACACAAACCCACAATGAAGTGCGGAGTCACCTAGTGCAG | 43500 fluorescence intensity (a.u.)
12 | CGTCGCCGTCGCCTCGCCTCGTCACGGCCGCCTCCGCCATCGGAGTCACCTAGTGCAG | 7920 fluorescence intensity (a.u.)
13 | CCGTCTCCACGCACTCGAACGTCACCGACGACCCCGGCAGCGGAGTCACCTAGTGCAG | 5490 fluorescence intensity (a.u.)
14 | TGTTTATTGGCTTTGTCATATGATAAATGAATTAATTGTTCGGAGTCACCTAGTGCAG | 30500 fluorescence intensity (a.u.)
15 | CATTCTTAATGTAAAATATGAATGTAAATGAAATGTATGCCGGAGTCACCTAGTGCAG | 3840 fluorescence intensity (a.u.)
16 | GAAACAAACACATCAGATGACGTTTGTTGAAATGCCTAACCGGAGTCACCTAGTGCAG | 5000 fluorescence intensity (a.u.)
17 | TTACGAGACGAATCTTTTAAGACTAATTGCTCCATGATTTCGGAGTCACCTAGTGCAG | 3280 fluorescence intensity (a.u.)
18 | AGTCCAAGAGCGTGACGCATGTTCGGTACCACGCGCACAACGGAGTCACCTAGTGCAG | 4740 fluorescence intensity (a.u.)
19 | CTCTCTCCTCGTCTTCCTCGCGCTGACTCTTCTCCTCCTCCGGAGTCACCTAGTGCAG | 3180 fluorescence intensity (a.u.)
20 | GCCTCGTTTGATTGGTCACATGCATGGAAAGAGACTCACACGGAGTCACCTAGTGCAG | 16700 fluorescence intensity (a.u.)
21 | GTCGCCGCCGCTCCTCCACCCCACGTGCCCCTCGTGGTGGCGGAGTCACCTAGTGCAG | 4350 fluorescence intensity (a.u.)
22 | CACTGTTTGATGCTAAAACATATTACGTGTGCCGTTCATACGGAGTCACCTAGTGCAG | 3580 fluorescence intensity (a.u.)

Row | Sequence | binding signal
23 | TTTCGCAATTATATTGATGCAGAAATCAGCAGCTCACAATCGGAGTCACCTAGTGCAG | 20700 fluorescence intensity (a.u.)
24 | GATTCAAGGTTGAGAGGACCTAAGATGTCCAATGATGTGTCGGAGTCACCTAGTGCAG | 3470 fluorescence intensity (a.u.)
25 | GTGTTCCGCAGCGGCCGGGAGACGCGCCGGCTTGTCCCCTCGGAGTCACCTAGTGCAG | 42300 fluorescence intensity (a.u.)
26 | AGAGCAAGACAAGATGGTTAGTTCTCACACTTCAGATTGTCGGAGTCACCTAGTGCAG | 41400 fluorescence intensity (a.u.)
27 | TTTAGCTCTCGTCGATGTGGTGTTTGTTGGGTTTTCCCTTCGGAGTCACCTAGTGCAG | 3670 fluorescence intensity (a.u.)
28 | CATAGATTAATATGAAATATATAACTCCACAAATATGCAACGGAGTCACCTAGTGCAG | 3500 fluorescence intensity (a.u.)
29 | CCACTGGACCATAACTGGGCCCAGCACACAGAAACAAATCCGGAGTCACCTAGTGCAG | 44700 fluorescence intensity (a.u.)
30 | CTTCTTCGGGCCTTCTTTCAGAACTTTGGGTGGGCCTCACCGGAGTCACCTAGTGCAG | 64300 fluorescence intensity (a.u.)
31 | TTATCTCCTCATCCATTTTCATCCTCGTCTACATTCACTGCGGAGTCACCTAGTGCAG | 24600 fluorescence intensity (a.u.)
32 | TAACTTTGGAACAGGCTGATAAGGGTGGATCCTGCGGTTGCGGAGTCACCTAGTGCAG | 3440 fluorescence intensity (a.u.)
33 | CGGCAGCCACCTCCCCACTCCATCCTCTCGTCCCCTTTTACGGAGTCACCTAGTGCAG | 3870 fluorescence intensity (a.u.)
34 | GCCATTGATGACAAAGACAACCTGGAAGATTACTGTTGCACGGAGTCACCTAGTGCAG | 64300 fluorescence intensity (a.u.)
35 | TTTGTGGTTGGAGGTTATGAATCATACTCGAGGCATAGTTCGGAGTCACCTAGTGCAG | 22000 fluorescence intensity (a.u.)
36 | GCCGATTGCAATTTCGTCATCACTGCGGTTAGGATTACACCGGAGTCACCTAGTGCAG | 4340 fluorescence intensity (a.u.)
37 | CAACACCGCCACGTAGGCGCCACATCAGCAAAACCATCCTCGGAGTCACCTAGTGCAG | 23200 fluorescence intensity (a.u.)
38 | TAAAGTAAACTCGATCTCTTTCCGAGAAGTGTATTATTTTCGGAGTCACCTAGTGCAG | 41400 fluorescence intensity (a.u.)
39 | CTCATGTTGTTTGACGGTTTGACTCTCCTAGTTTATCATCCGGAGTCACCTAGTGCAG | 3370 fluorescence intensity (a.u.)
40 | CAAAATACTCAAGCGGCGGCATTGTCATCTTCCTCCTCCCCGGAGTCACCTAGTGCAG | 3550 fluorescence intensity (a.u.)
41 | CCCAAGGAGGATGAGGTGGAGGTGGGAGTGCGCATTGAGGCGGAGTCACCTAGTGCAG | 4880 fluorescence intensity (a.u.)
42 | TTGGCCGGTAACGCGTCATGACTCATGAGCTACTGGACTTCGGAGTCACCTAGTGCAG | 9990 fluorescence intensity (a.u.)
43 | ACCTCCCCGACGGCGTCCGCGTGCCGCGCTCCACGCGCACCGGAGTCACCTAGTGCAG | 3460 fluorescence intensity (a.u.)
